The record followed here is PubChem BioAssay (NCI).

This is part of a sample that, as a whole, favours compounds with a hit. Of some 83,000 tested, about 20% had one in any assay.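 Single-concentration screen, 48 h exposure, 96-well plates. Endpoint: percent growth. Below 10 = active.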 Unmarked numbers belong to inactive results. The source made the active and inactive calls.

Holding throughout (experiment): NCI-60 one-dose screen, 48 h (100 = growth as untreated, 0 = no growth, -100 = all killed)
In one assay the test system is SR leukemia. The following applies: 10 µM unless noted.
The next assay relates to OVCAR-8 ovarian. Particulars: 10 µM unless noted.
A further assay deals with OVCAR-5 ovarian. Particulars: 10 µM unless noted.
A further assay has as its system OVCAR-4 ovarian. The following applies: 10 µM.
The test system of another assay is IGROV1 ovarian. The following applies: 10 µM unless noted.
The test system of the next assay is OVCAR-3 ovarian. The following applies: 10 µM unless noted.
The test system of the next assay is HS 578T breast. The following applies: 10 µM unless noted.
The subject of a further assay is NCI/ADR-RES ovarian. Particulars: 10 µM unless noted.
The subject of a further assay is T-47D breast. The following applies: 10 µM unless noted.
The test system of the next assay is BT-549 breast. Particulars: 10 µM unless noted.
The next assay has as its system MDA-MB-435 melanoma. The following applies: 10 µM unless noted.
A further assay has as its system SW-620 colon. Particulars: 10 µM unless noted.
In the next assay the test system is MCF7 breast. Particulars: 10 µM unless noted.
The next assay has as its system HCT-116 colon. The following applies: 10 µM unless noted.
The next assay deals with HCC-2998 colon. Particulars: 10 µM unless noted.
The subject of a further assay is KM12 colon. Particulars: 10 µM unless noted.
The test system of a further assay is SK-OV-3 ovarian. Particulars: 10 µM unless noted.
In a further assay the test system is RPMI-8226 leukemia. The following applies: 10 µM unless noted.

In the case of `O=C1/C(=C\c2cccn2Cc2ccccc2)c2ccccc2N1c1c(Cl)cccc1Cl`, the growth in the assay with SR leukemia is 90.6%; in the assay on OVCAR-8 ovarian it was 90.8%; in the assay with OVCAR-5 ovarian, 38.7%; in the assay on OVCAR-4 ovarian, -2.5% (active); in the assay on IGROV1 ovarian it was 28.2%; with OVCAR-3 ovarian it was 7.01% (active). Further, the growth in the assay with HS 578T breast was 83.2%; in the assay on NCI/ADR-RES ovarian, 70.9%; in the assay on T-47D breast it was -35.7% (active); in the assay on BT-549 breast, 81%; in the assay on MDA-MB-435 melanoma, 91%; in the assay with SW-620 colon, 85.7%. The growth was 6.23% (active) in the assay on MCF7 breast, 27.1% in the assay on HCT-116 colon, 22.1% with HCC-2998 colon and 4.07% (active) in the assay with KM12 colon.
For the molecule `C#C[C@]1(O)CC[C@H]2[C@@H]3CC=C4c5nc(Nc6ncccn6)sc5CC[C@]4(C)[C@H]3CC[C@@]21C`, the growth was 17.8% with SR leukemia; 77% in the assay on OVCAR-8 ovarian; 67.9% with OVCAR-4 ovarian; 70.8% in the assay with IGROV1 ovarian; 65.3% with OVCAR-3 ovarian; 1.8% (active) with HS 578T breast. Also, the growth in the assay on NCI/ADR-RES ovarian was 75.4%; with T-47D breast, 40%; in the assay with BT-549 breast, 19.5%; in the assay on MDA-MB-435 melanoma, 50.5%; in the assay with SW-620 colon, 60.4%; in the assay with MCF7 breast, 59.7%. In addition, the growth in the assay on HCT-116 colon is 22.3%; in the assay with HCC-2998 colon, 88.3%; with KM12 colon, 48.5%.
On to `CC1(C)CC[C@]23CC[C@]4(C)[C@H](CC[C@@H]5[C@@]6(C)C/C(=C/c7ccncc7)C(=O)C(C)(C)[C@@H]6CC[C@]54C)[C@H]2[C@H]1OC3=O`, for which the growth is 93.5% [100 µM] in the assay with SR leukemia; 111% [100 µM] with OVCAR-5 ovarian; 47.7% [100 µM] in the assay with SK-OV-3 ovarian; 70.1% [100 µM] in the assay on IGROV1 ovarian; 85.2% [100 µM] in the assay on OVCAR-3 ovarian; -3.34% [100 µM] (active) with HS 578T breast. Also, the growth in the assay with NCI/ADR-RES ovarian was 64.4% [100 µM]; with T-47D breast, 62.6% [100 µM]; with BT-549 breast it was 52.4% [100 µM]; in the assay with MDA-MB-435 melanoma, 78.7% [100 µM]; in the assay on SW-620 colon, 80.8% [100 µM]; in the assay with MCF7 breast it was 70.1% [100 µM]. In addition, the growth is 47.9% [100 µM] in the assay with HCT-116 colon, 78.2% [100 µM] with HCC-2998 colon and 81.3% [100 µM] in the assay with KM12 colon.
`C=C(C)[C@@H]1CC[C@]2(C(=O)NCCNCCNC(=O)OC(C)(C)C)CC[C@]3(C)[C@H](CC[C@@H]4[C@@]5(C)CCC(=O)C(C)(C)[C@@H]5CC[C@]43C)[C@@H]12`: the growth is 52.4% [100 µM] in the assay on SR leukemia; 44.4% [100 µM] in the assay with OVCAR-8 ovarian; 60.4% [100 µM] in the assay on OVCAR-5 ovarian; 49.8% [100 µM] with SK-OV-3 ovarian; 34.7% [100 µM] in the assay on IGROV1 ovarian; 32.3% [100 µM] with OVCAR-3 ovarian. In addition, the growth in the assay on HS 578T breast was 37.8% [100 µM]; in the assay with NCI/ADR-RES ovarian, 52.2% [100 µM]; in the assay with T-47D breast it was 28% [100 µM]; in the assay on BT-549 breast, 54.2% [100 µM]; in the assay on MDA-MB-435 melanoma, 36.8% [100 µM]; in the assay with SW-620 colon it was 28.8% [100 µM]. For the same molecule, the growth is 22.2% [100 µM] in the assay on MCF7 breast, 17.5% [100 µM] with HCT-116 colon, 60.5% [100 µM] with HCC-2998 colon and 34.3% [100 µM] in the assay with KM12 colon.
With `CCN(CC)c1ccc(/C=C/c2ccc3cc(C)ccc3[n+]2CC)cc1`, the growth in the assay with SR leukemia was -17.6% (active); in the assay with OVCAR-8 ovarian, 2.3% (active); in the assay on OVCAR-5 ovarian, 26.8%; with OVCAR-4 ovarian, 21.2%; with SK-OV-3 ovarian, -11.6% (active); in the assay on IGROV1 ovarian, 26.5%. In addition, the growth is 14.9% in the assay with OVCAR-3 ovarian; 46.5% in the assay on HS 578T breast; 45.7% in the assay on NCI/ADR-RES ovarian; -33.3% (active) in the assay with MDA-MB-435 melanoma; 17.6% in the assay with SW-620 colon; 3.46% (active) in the assay on MCF7 breast. Moreover, the growth in the assay with HCT-116 colon was 7.53% (active); in the assay on HCC-2998 colon it was 16.5%.
On to `COc1cc2c(=O)[nH]c3cc([N+](=O)[O-])ccc3c2cc1[N+](=O)[O-]`, for which the growth in the assay with RPMI-8226 leukemia is 57.2%; with OVCAR-8 ovarian, 45.9%; with OVCAR-5 ovarian it was 74.1%; with OVCAR-4 ovarian, 54.1%; in the assay with SK-OV-3 ovarian, 77.4%; in the assay with IGROV1 ovarian, 41.5%. Further, the growth with OVCAR-3 ovarian is 63.7%; in the assay on HS 578T breast, 66.6%; in the assay with NCI/ADR-RES ovarian, 48.7%; with T-47D breast, 49.1%; in the assay with BT-549 breast it was 50.4%; in the assay with SW-620 colon it was 35.5%. Moreover, the growth in the assay with MCF7 breast was 16.5%; in the assay on HCT-116 colon, 21.5%; in the assay with HCC-2998 colon it was 62.8%; with KM12 colon, 53.3%.
For the molecule `Cc1ccccc1OC(=O)c1cccc(Cl)c1`, the growth was 97.3% in the assay on SR leukemia; 112% in the assay with OVCAR-8 ovarian; 104% with OVCAR-5 ovarian; 112% in the assay with OVCAR-4 ovarian; 137% in the assay with SK-OV-3 ovarian; 104% in the assay with IGROV1 ovarian. For the same molecule, the growth with OVCAR-3 ovarian is 109%; in the assay on NCI/ADR-RES ovarian, 108%; in the assay with T-47D breast, 142%; with BT-549 breast it was 107%; in the assay on MDA-MB-435 melanoma, 113%; in the assay with SW-620 colon, 101%. The growth in the assay with MCF7 breast was 108%; in the assay on HCT-116 colon it was 103%; in the assay with HCC-2998 colon, 99.8%; in the assay with KM12 colon, 101%.
For the molecule `C=C(C)[C@@H]1CC[C@]2(C(=O)N3CCN(C)CC3)CC[C@]3(C)[C@H](CC[C@@H]4[C@@]5(C)C/C(=C/c6ccncc6)[C@H](O)C(C)(C)[C@@H]5CC[C@]43C)[C@@H]12`, the growth is -14.3% [100 µM] (active) in the assay with SR leukemia; 7.38% [100 µM] (active) with OVCAR-5 ovarian; 0.185% [100 µM] (active) with SK-OV-3 ovarian; -23.5% [100 µM] (active) in the assay on IGROV1 ovarian; -50% [100 µM] (active) in the assay on OVCAR-3 ovarian; -19.5% [100 µM] (active) in the assay with HS 578T breast. In addition, the growth in the assay with NCI/ADR-RES ovarian was -64% [100 µM] (active); in the assay with T-47D breast, 10.8% [100 µM]; with BT-549 breast it was -43% [100 µM] (active); with MDA-MB-435 melanoma, -39.7% [100 µM] (active); in the assay on SW-620 colon, -55.4% [100 µM] (active); in the assay with MCF7 breast, -60.6% [100 µM] (active). Also, the growth was -79.3% [100 µM] (active) in the assay on HCT-116 colon, -80.7% [100 µM] (active) with HCC-2998 colon and -80.4% [100 µM] (active) in the assay with KM12 colon.
`O=C(N[C@@H]1CCCc2ccccc21)[C@H](CCC(=O)N1CCN(C2CCCCC2)CC1)N1C(=O)[C@@H](N2C(=O)OC[C@@H]2c2ccccc2)[C@H]1/C=C/c1ccccc1`: the growth in the assay on SR leukemia is -25.1% (active); with OVCAR-8 ovarian, 54.4%; in the assay with OVCAR-5 ovarian, 93.5%; with OVCAR-4 ovarian, 36.8%; in the assay on SK-OV-3 ovarian it was 70.6%; in the assay with IGROV1 ovarian, 49.3%. Also, the growth in the assay on OVCAR-3 ovarian is 32.5%; in the assay with HS 578T breast, 48.1%; in the assay with NCI/ADR-RES ovarian, 33.3%; in the assay on T-47D breast, 44.4%; with MDA-MB-435 melanoma, 9.89% (active); with SW-620 colon it was 37.7%. The growth in the assay with HCT-116 colon is 23.8%; in the assay on HCC-2998 colon, 11.6%; in the assay on KM12 colon, 35.5%.
